# Screening data as filed in PubChem.
# Shown is part of a subset that was picked to be rich in hits.
# BLM helicase inh – Bloom syndrome helicase (human) inhibition; 350,000 tested, 0.2% active; Potency, µM (highest dose often 56.1 µM), for inactives: top-dose activity change, negative = inhibition, usual class: inhibitors; AID 2528; P54132; recombinant BLM DNA unwinding, fluorescence dequenching;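 also: plate controls were vehicle for no effect and no enzyme for full effect; nearly all actives have a fitted effect of over 35% in size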
# KDM4E inh – inhibitors of human JMJD2E histone demethylase. B2RXH2. 230,000 tested, 1.6% active. JMJD2E catalytic domain, FDH-coupled NADH fluorescence (FDH is formaldehyde dehydrogenase). AID 2147. Potency, µM (highest dose often 57.1 µM), without a hit: at the highest dose activity change, negative = inhibition, hits mostly inhibitors; active = well fitted inhibition curve with a large enough effect, not every such curve was filed as active; inconclusive = small, poorly fitted or top-dose-only effect, or another doubt; inactive = no such curve, though single readings can be large or run the other way;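 also: 0% = wells with enzyme and -100% = buffer wells without enzyme; nearly all actives have a fitted effect of over 50% in size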
# RECQ1 helicase – inhibitors of human RECQ1 DNA helicase | 240,000 tested, 0.54% active | RECQ1 DNA unwinding, red fluorescence kinetic read | P46063 | Potency, µM (top dose mostly 57.3 µM), inactives show at the top dose activity, negative = inhibition, most hits filed as inhibitors;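 also: plate controls were vehicle for no effect and no enzyme for full effect; nearly all actives have a fitted effect of over 30% in size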
#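 50 nM RECQ1T1 preincubated 15 min with compound in Tris pH 8.0 buffer with MgCl2, DTT, Tween-20 and 2.5 ug/ml poly(dI-dC); started with 200 nM TAMRA/BHQ-2 forked duplex and 2 mM ATP. Unwinding read as fluorescence (525/598 nm), two reads 2 h apart.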
# PKM2 act – increases activity of human pyruvate kinase M2; 260,000 tested, 0.34% active; P14618; purified PKM2, Kinase-Glo ATP luminescence, activation; response scale: 0% is enzyme alone, no compound; Potency, µM (highest dose often 57.5 µM), for the others: top-dose activation, usual class: activators; also: nearly all actives have a fitted effect of over 55% in size
# Target sequence (P14618 whole entry, looked up): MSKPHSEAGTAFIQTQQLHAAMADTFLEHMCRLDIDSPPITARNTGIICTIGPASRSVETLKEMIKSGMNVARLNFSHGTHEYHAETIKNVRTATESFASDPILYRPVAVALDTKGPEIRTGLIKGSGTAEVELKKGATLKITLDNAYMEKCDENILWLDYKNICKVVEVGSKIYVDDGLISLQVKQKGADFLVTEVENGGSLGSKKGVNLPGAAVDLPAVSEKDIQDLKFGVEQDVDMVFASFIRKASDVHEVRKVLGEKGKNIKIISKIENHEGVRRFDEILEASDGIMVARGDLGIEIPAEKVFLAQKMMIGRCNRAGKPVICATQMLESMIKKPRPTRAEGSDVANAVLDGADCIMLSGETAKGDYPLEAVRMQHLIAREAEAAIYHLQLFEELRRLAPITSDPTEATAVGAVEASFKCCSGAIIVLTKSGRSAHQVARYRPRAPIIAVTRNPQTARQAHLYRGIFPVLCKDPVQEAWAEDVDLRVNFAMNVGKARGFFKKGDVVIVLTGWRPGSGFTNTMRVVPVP
#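 Purified hPK-M2 (>95% pure) converted ADP (0.1 mM final) to ATP with 0.5 mM PEP in 50 mM imidazole pH7.2, KCl, MgCl2, Tween 20, BSA; 1 h at room temperature. ATP detected by Kinase-Glo luminescence.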
# APE1 inh-1 – APE1 (human) endonuclease inhibition. Potency, µM (doses to about 65.8 µM), inactives show at the highest dose activity change, negative = inhibition, hits mostly inhibitors. AID 2517. 350,000 tested, 0.35% active. P27695. recombinant APE1, TAMRA/BHQ-2 abasic DNA cleavage fluorescence;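 also: plate controls were vehicle for no effect and reference inhibitor for full effect; nearly all actives have a fitted effect of over 55% in size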
#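 Endonuclease cleavage of a quenched abasic-site DNA duplex (50 nM) by APE1 (0.75 nM) was tracked by TAMRA dequenching. Compounds were preincubated with enzyme 15 min at room temperature; data normalized to buffer-only and DMSO wells plus NSC13755 control.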
# APE1 dye cs – counter-screen for APE1 inhibitors: DNA dye displacement. DNA fluorescent dye displacement counterscreen, fluorescence. Potency, µM (top dose mostly 28.5 µM), without a hit: at the top dose activity change, negative = inhibition, actives largely listed as inhibitors. shares compounds with APE1 inh-1. 480 tested, 7% active;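 also: loss of thiazole orange fluorescence as the dye is displaced from duplex DNA; 0% = ThO with dsDNA and no compound and -100% = ThO without dsDNA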
# Endo IV inh – Endo IV (E. coli) inhibition counter-screen | shares compounds with APE1 inh-1 | Potency, µM (doses to about 27.1 µM), for inactives: at the highest dose activity change, negative = inhibition, most hits filed as inhibitors | 560 tested, 4% active | E. coli Endo IV, fluorogenic AP-site DNA cleavage;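 also: plate controls were uninhibited enzyme wells for no effect and no enzyme buffer wells for full effect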
# APE1 inh-2 – APE1 (human) endonuclease inhibition, confirmation; AID 2572; shares compounds with APE1 inh-1; Potency, µM (series often up to 57.1 µM), for inactives: top-dose activity change, negative = inhibition, actives largely listed as inhibitors; purified APE1, fluorogenic abasic-site DNA cleavage; 750 tested, 44% active; also: nearly all actives have a fitted effect of over 30% in size
# APE1 FP inh – APE1 (human) DNA binding inhibition, fluorescence polarization | shares compounds with APE1 inh-1 | APE1 binding to TAMRA-labelled double-stranded DNA, fluorescence polarization displacement | Potency, µM (highest dose often 28.5 µM), for the others: top-dose activity, negative = inhibition, usual class: inhibitors | 480 tested, 7% active
# An asterisk follows results filed as active; i = inactive; ? = inconclusive; / = not tested or not shown; ! = not confirmed by another sample; [ ] = remark or other dose. Unless noted, calls follow the shape of the dose curve; as a rule, active = well fitted curve in the direction sought with a large enough effect; inconclusive = small, poorly fitted or top-dose-only effect, or another doubt; inactive = no such curve, though single readings can be large; an effect the other way counts as inactive or inconclusive. Unless noted, % is scaled to controls: 0 for no effect and ±100 for the full control effect; potency is read from the fitted curve at half-maximal effect.
SMILES,BLM helicase inh,KDM4E inh,RECQ1 helicase,PKM2 act,APE1 inh-1,APE1 dye cs,Endo IV inh,APE1 inh-2,APE1 FP inh
CCNc1nc(NCC)n2c(SCC(=O)Nc3ccc(C)cc3Br)nnc2n1,/,/,/,/,15.2%,/,/,/,/
O=C(NCC1CCCO1)C(c1cccs1)N(Cc1ccccc1)C(=O)c1ccc(-c2ccccc2)[nH]1 (stereo not drawn),-5.9%,?,-1.2%,-1.8%,11.2%,/,/,/,/
COc1cc(-c2oc3cc(O)cc(O)c3c(=O)c2O[C@@H]2O[C@H](CO)[C@@H](O)[C@H](O)[C@H]2O)ccc1O,-3.7%,/,-9.0%,/,-10.3%,/,/,/,/
c1cncc(-c2nc(-c3ccco3)cs2)c1,-21.5%,-28.6%,-14.8%,5.9%,25.1µM*,-10.4%,0.3%,-9.7%[24.4 µM],?
CCc1nc(SCC(=O)O)c(C#N)c2c1CCCC2,-2.9%,-13.4%,-4.0%,2.2%,0.1%,/,/,/,/
CN(C)C(=O)Nc1ccc(Cl)c(Cl)c1,3.1%,0.3%,i,/,?,-2.6%[57.1 µM],20.0%[57.1 µM],31.6µM*,10.2%[57.1 µM]
Cc1ccc(CSc2nnc(SCC(=O)N/N=C/c3c[nH]c4ccccc34)s2)cc1,-13.9%,-10.2%,?,25.1µM*,9.2%,/,/,-24.4%,/
O=c1c(OC2OC(CO)C(O)C(O)C2OC2OC(CO)C(O)C(O)C2OC2OC(CO)C(O)C(O)C2O)c(-c2ccc(O)c(O)c2)oc2cc(O)cc(O)c12 (stereo not drawn),-2.1%,14.1µM*,-8.1%,-1.4%,?,-21.3%,1.9%,10µM*,?
CC(=O)Nc1c2c3c(cccc3n(C)c1=O)C(=O)c1ccccc1-2,5.2%,-23.6%,-4.9%,-3.3%,-4.6%,/,/,/,/
CCCOc1ccccc1-c1nc2n[nH]nc2c(=O)[nH]1,-13.3%,6.3%,15.7%,/,-5.4%,-6.6%[57.1 µM],7.7%[57.1 µM],0.9%,22.3%[57.1 µM]
CCCCC#Cc1ccccc1CC(=O)Nc1ccccc1,-2.6%,?,-4.3%,3.6%,2.5%,/,/,?,/
CCOC(=O)CCN1C(=O)[C@H]2[C@H]3[C@H](O)[C@H](O)C/C(=N/NC(=O)OCC)[C@H]3CC[C@@H]2C1=O,4.5%[12.4 µM],/,7.4%[11.5 µM],/,15.8%[12.4 µM],/,/,/,/
COc1ccc(-n2nc3c(=O)[nH][nH]c3cc2=O)cc1,-29.4%,-8.9%,-25.7%,-4.7%,?,/,/,?,/
O=C(Nc1nc2nccc(-c3ccccc3)n2n1)c1ccc(F)cc1,1.1%,-9.6%,-2.9%,-0.8%,3.8%,/,/,/,/
CC(=O)N1CCC(C(=O)Nc2ccccc2)(N(Cc2ccccc2)C(=O)c2cccnc2)CC1,-1.5%,-0.9%,i,-11.1%,?,-11.6%,-4.3%,-5.0%[24.4 µM],?
CC(C)(C)OC(=O)NC(NC(=O)OCC1c2ccccc2-c2ccccc21)C(=O)O (stereo not drawn),2.5%,/,-13.1%,/,-0.5%,/,/,/,/
COc1cc(/C=C2\SC(=S)N(NS(=O)(=O)c3ccc(C)cc3)C2=O)cc(OC)c1OC,-3.5%,-2.1%,-3.1%,1.3%,-3.2%,/,/,/,/
Cc1nc(N=Nc2cc(S(=O)(=O)O)c3cc([N+](=O)[O-])cc(S(=O)(=O)O)c3c2)c(COP(=O)(O)O)c(C=O)c1O,72.2%,7.94µM*,?,/,2.51µM*,/,25.1µM*,1.12µM*,/
O=C1CSC(=S)N1N1C(=O)c2cccc([N+](=O)[O-])c2C1=O,121.4%,-1.5%,?,-9.1%,?,/,/,?,/
O=C(O)c1ccc(-c2ccc(/C=C3\NC(=O)N(Cc4ccc(Cl)cc4)C3=O)o2)cc1,-0.8%,?,9.9%,8.6%,-31.2%,/,/,?,/
Cc1ccccc1NS(=O)(=O)c1cccc(-c2nnc(-c3ccccc3)o2)c1,-9.1%,-14.8%,i,9.8%,-11.6%,/,/,/,/
CCN(Cc1ccccc1)S(=O)(=O)c1ccc(-c2coc(C)n2)cc1,-3.5%,/,/,/,/,/,/,/,/
O=C(OCc1cc(=O)n2c(n1)sc1ccccc12)c1ccc(O)cc1,-26.6%,-14.8%,-20.3%,5.5%,?,/,/,/,/
Cc1cc(C=O)c(C)n1-c1cccc(C(=O)O)c1,4.0%,5.4%,-17.6%,1.4%,22.4µM*,0.8%,3.1%,15.8µM*,1.8%
O=C(N/N=C/c1ccc2c(c1)OCO2)c1cc2ccccc2o1,-20.9%,?,-14.1%,19.8%,?,/,/,39.8µM*,/
SMILES,BLM helicase inh,KDM4E inh,RECQ1 helicase,PKM2 act,APE1 inh-1,APE1 dye cs,Endo IV inh,APE1 inh-2,APE1 FP inh
COc1cc(CC2COC(c3ccc(O)c(OC)c3)C2COC(C)=O)ccc1O (stereo not drawn),25.1µM*,-26.8%,25.1µM*,?,3.98µM*,0.5%,3.3%,10µM*,-8.8%
COc1cc([C@@H]2OC[C@@H]3[C@H]2CO[C@@H]3c2ccc3c(c2)OCO3)ccc1O,/,/,/,/,-3.8%,/,/,/,/
O=S(=O)(O)c1ccc2c(c1)-c1nc-2nc2[nH]c(nc3nc(nc4[nH]c(n1)c1ccc(S(=O)(=O)O)cc41)-c1ccc(S(=O)(=O)O)cc1-3)c1ccc(S(=O)(=O)O)cc21,1.58µM*,/,0.562µM*,/,0.316µM*,0.562µM*,-93.1%[57.1 µM],0.0501µM*,0.141µM*
OCCN(Cc1ccccc1)Cc1cccc(Cl)c1Cl,-3.2%,?,7.8%,0.5%,-5.7%,/,/,?,/
Nc1ccn([C@@H]2O[C@H](CO)[C@@H](O)C2O)c(=O)n1 (stereo partly drawn),3.3%,4.4%,-10.1%,3.3%,-3.3%,-3.4%[57.1 µM],21.8%[57.1 µM],-5.8%,7.3%[57.1 µM]
Cc1ccc2oc(-c3ccc(Cl)c(NC(=O)c4cc5ccccc5o4)c3)nc2c1,-6.8%,/,/,/,/,/,/,/,/
COc1c(-c2ccc(O)c(O)c2)oc2cc(O)cc(O)c2c1=O,11.2µM*!,14.1µM*,17.8µM*!,-2.0%,?,?,58.8%,?,1.0%
CC1OC(OCC2OC(Oc3c(-c4ccc(O)cc4)oc4cc(O)cc(O)c4c3=O)C(O)C(O)C2O)C(O)C(O)C1O (stereo not drawn),-19.2%,-0.2%,?,11.6%,3.55µM*,?,0.3%,3.16µM*,-0.9%
O=c1[nH]c(CN2CCN(c3ccccc3O)CC2)nc2scc(-c3ccccc3Cl)c12,-10.8%,-9.2%,i,20.0%,-5.5%,/,/,/,/
O=C1NC(=O)/C(=C/c2cccc3ccccc23)S1,2.7%,/,/,0.0%,20.2%,/,/,/,/
N[C@H](C(=O)O)C1C(C(=O)O)C1C(=O)O (stereo partly drawn),/,/,-7.4%,/,10.1%,/,/,/,/
